From PubChem BioAssay (NCI) come the findings set out here.

Some test systems named below: DU-145 prostate; K-562 leukemia; MALME-3M melanoma; MDA-MB-231 breast; RXF 393 renal; SF-268 CNS; SF-539 CNS; UACC-257 melanoma; M14 melanoma.
What all share (assay): NCI-60 one-dose screen, 48 h (100 = growth as untreated, 0 = no growth, -100 = all killed)
Holding throughout (details): 10 µM unless noted

The panel holds about 83,000 compounds, 20% with a hit somewhere; the sample as a whole holds those more often.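 48-hour exposure, single concentration, 96-well plates; percent growth endpoint where 0 means no net growth. Active: below 10.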 Unmarked numbers belong to inactive results. Calls of active or inactive are those of the source.

Regarding `C#Cc1cc2c(N)c(C(=O)c3cc(OC)c(OC)c(OC)c3)[nH]c2cc1OC`, the growth in the experiment with DU-145 prostate was 19%; in the experiment on K-562 leukemia, 13.4%; in the experiment with MALME-3M melanoma, 25.7%; with MDA-MB-231 breast it was 49.2%; with RXF 393 renal, -5.3% (active); in the experiment on SF-268 CNS, 49.6%. In addition, the growth in the experiment on SF-539 CNS is -23.6% (active); in the experiment on UACC-257 melanoma, 70.5%; with M14 melanoma, 19.9%.

In the case of `NC(=O)[C@@H]1CC2CCC1C2` (some centres undefined), the growth with DU-145 prostate was 50.4%; with K-562 leukemia it was 45.5%; with MALME-3M melanoma, 101%; in the experiment on MDA-MB-231 breast, 123%; with RXF 393 renal, 110%; in the experiment on SF-539 CNS it was 91.9%. The figures for the growth in the experiment on UACC-257 melanoma and in the experiment on M14 melanoma were 111% and 118%, respectively.

For `COc1ccc(/C=C2\N=C(c3ccccc3)N(c3cc(OC)c(OC)cc3C(=O)N3N=C(C)CC3=O)C2=O)cc1`, the growth is 95.2% in the experiment on DU-145 prostate; 81.5% in the experiment with K-562 leukemia; 126% with MALME-3M melanoma; 87.4% in the experiment on MDA-MB-231 breast; 93.5% in the experiment with RXF 393 renal; 91.4% in the experiment with SF-268 CNS. The growth in the experiment with SF-539 CNS was 94.6%; with UACC-257 melanoma, 128%; in the experiment with M14 melanoma, 97.9%.

With `O=C(CI)Nc1ccc(O)c2ccccc12`, the growth in the experiment on DU-145 prostate is 41.9%; with K-562 leukemia, -16.2% (active); with MALME-3M melanoma it was -14% (active); with MDA-MB-231 breast, -11.8% (active); in the experiment on RXF 393 renal, -89.7% (active); in the experiment on SF-268 CNS it was -0.419% (active). The results for the growth with SF-539 CNS, with UACC-257 melanoma and in the experiment with M14 melanoma were -28.6% (active), 10.7% and -58.9% (active), respectively.

Take `[B-][N+](CC)(CC)c1ccccc1`: the growth was 106% with DU-145 prostate; 105% with K-562 leukemia; 98.1% with MALME-3M melanoma; 119% in the experiment with MDA-MB-231 breast; 115% in the experiment on RXF 393 renal; 103% with SF-268 CNS. Further, the growth was 97% with SF-539 CNS, 105% with UACC-257 melanoma and 88.6% in the experiment with M14 melanoma.

On to `COc1cc2[nH]c(C(=O)c3cc(OC)c(OC)c(OC)c3)c(N)c2cc1C#CCO`, for which the growth in the experiment on DU-145 prostate is 12.2%; in the experiment with K-562 leukemia, 7.65% (active); in the experiment on MALME-3M melanoma, 31.7%; with MDA-MB-231 breast, 39%; with RXF 393 renal, 1.88% (active); with SF-268 CNS, 32.5%. The growth in the experiment on SF-539 CNS was -35% (active); with UACC-257 melanoma it was 71.2%; in the experiment with M14 melanoma, 7.42% (active).

As to `Cc1cc(Nc2ccc(F)cc2)nc(N2CCN(c3ccnc4cc(Cl)ccc34)CC2)n1`, the growth was 35% with DU-145 prostate; 6.26% (active) with K-562 leukemia; 12.7% in the experiment on MALME-3M melanoma; 37.9% in the experiment with MDA-MB-231 breast; 38.9% in the experiment on RXF 393 renal; 36.2% with SF-268 CNS. For the same compound, the growth in the experiment on SF-539 CNS is 14%; in the experiment with UACC-257 melanoma, 38.3%; in the experiment on M14 melanoma, 12.9%.

As to `COc1ccc2c(c1)C/C(=C\c1cc(-c3ccc4c(c3)OCO4)n[nH]1)C2=O`, the growth in the experiment on DU-145 prostate was 112%; with K-562 leukemia, 60.1%; in the experiment on MALME-3M melanoma, 112%; with MDA-MB-231 breast it was 79.7%; in the experiment with RXF 393 renal, 95.6%; in the experiment on SF-268 CNS, 106%. The growth in the experiment on SF-539 CNS is 92.4%; in the experiment with UACC-257 melanoma, 103%; in the experiment on M14 melanoma, 97.2%.

On to `Fc1ccc2nc(-c3cc(-c4ccc5c(c4)OCO5)n[nH]3)[nH]c2c1`, for which the growth is 78.3% in the experiment on DU-145 prostate; 15.5% with K-562 leukemia; 57.7% with MALME-3M melanoma; 67.6% in the experiment on MDA-MB-231 breast; 63.1% in the experiment on RXF 393 renal; 77.5% with SF-268 CNS. The results for the growth in the experiment with SF-539 CNS, in the experiment with UACC-257 melanoma and with M14 melanoma were 56.3%, 84.9% and 49.5%, respectively.

Turning to `COc1cc(-c2cc(-c3nc4ccccc4[nH]3)[nH]n2)cc(OC)c1OC`, the growth in the experiment on DU-145 prostate was 50.4%; in the experiment on K-562 leukemia, 4.51% (active); in the experiment on MALME-3M melanoma it was 28%; with MDA-MB-231 breast it was 66.2%; in the experiment on RXF 393 renal it was 49.2%; in the experiment with SF-268 CNS, 72.5%. In addition, the growth was 74.8% in the experiment with SF-539 CNS, 44% in the experiment with UACC-257 melanoma and 39.4% in the experiment on M14 melanoma.

Regarding `CCc1ccc(-c2ccc(Nc3ccccc3)nn2)cc1S(N)(=O)=O`, the growth is 77.1% in the experiment on DU-145 prostate; 12.5% in the experiment on K-562 leukemia; 71.4% with MALME-3M melanoma; 69.3% with MDA-MB-231 breast; 77.3% in the experiment on RXF 393 renal; 78.6% with SF-268 CNS. Besides, the growth with SF-539 CNS was 84.3%; with UACC-257 melanoma, 83.7%; with M14 melanoma, 67.1%.

With `COc1ccc(-c2nc3ncccn3c2-c2nc3ccc(Br)cc3[nH]2)cc1`, the growth in the experiment on DU-145 prostate is 94.1%; in the experiment with K-562 leukemia, 63.5%; with MALME-3M melanoma, 81.3%; with MDA-MB-231 breast, 72.9%; in the experiment on RXF 393 renal it was 74.1%; in the experiment on SF-268 CNS, 99.6%. Besides, the figures for the growth in the experiment with SF-539 CNS, in the experiment on UACC-257 melanoma and with M14 melanoma were 82.8%, 92.6% and 90.5%, respectively.

Regarding `COC(=O)c1cc(=O)nc(N/N=C/c2ccc(C)cc2)s1`, the growth with DU-145 prostate is 114%; with K-562 leukemia, 96.1%; in the experiment with MALME-3M melanoma, 94.3%; in the experiment on MDA-MB-231 breast, 113%; in the experiment with RXF 393 renal, 111%; with SF-268 CNS, 104%. The growth in the experiment with SF-539 CNS is 102%; in the experiment on UACC-257 melanoma, 97.5%; in the experiment with M14 melanoma, 99.1%.

In the case of `COc1ccc2nc(-c3c(-c4ccccc4)nc4ncccn34)[nH]c2c1`, the growth is 115% in the experiment with DU-145 prostate; 101% in the experiment on K-562 leukemia; 112% in the experiment with MALME-3M melanoma; 99.3% in the experiment with MDA-MB-231 breast; 104% in the experiment on RXF 393 renal; 109% in the experiment with SF-268 CNS. The values for the growth in the experiment with SF-539 CNS, in the experiment on UACC-257 melanoma and in the experiment with M14 melanoma were 100%, 105% and 107%, respectively.

For the compound `Cc1nnc2nc(N)[nH]n2c1=O`, the growth is 104% in the experiment with DU-145 prostate; 101% with K-562 leukemia; 93.9% with MALME-3M melanoma; 129% with MDA-MB-231 breast; 117% with RXF 393 renal; 103% with SF-268 CNS. In addition, the growth is 114% in the experiment on SF-539 CNS, 98.5% in the experiment with UACC-257 melanoma and 99.2% in the experiment on M14 melanoma.
